Screening results as filed in PubChem BioAssay.
CRFR2-BP antag: antagonists of CRF-BP/CRF-R2 complex, primary screen, cell-based, HEK293, calcium dye fluorescence, uHTS; 350,000 compounds, 0.59% hits; inhibition, % at 11.8 µM; AID 588475, 2011; CRF-induced calcium fluorescence;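 active means inhibition of the ligand-induced calcium signal above about 50% at the single tested concentration, limit read from the data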
ANO1 activ: TMEM16A chloride channel activators or potentiators, primary screen, cell-based, HTS; Anoctamin-1 (Mus musculus), Q8BHY3; HEK293 TMEM16A/YFP-H148Q/I152L, iodide quench fluorescence; stronger effect = lower value; B-score at 10 µM; 340,000 compounds, 0.3% hits;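 active means fluorescence-ratio B-score plate-corrected deviation score at least 3 library SD below zero, with starting fluorescence score within 5 deviations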;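 further: channel opened by trigger with iodide after compound preincubation; score built on the fluorescence ratio of max minus min over baseline; more negative score means more quench and so TMEM16A activation or potentiation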
Target sequence (Q8BHY3 whole entry, looked up): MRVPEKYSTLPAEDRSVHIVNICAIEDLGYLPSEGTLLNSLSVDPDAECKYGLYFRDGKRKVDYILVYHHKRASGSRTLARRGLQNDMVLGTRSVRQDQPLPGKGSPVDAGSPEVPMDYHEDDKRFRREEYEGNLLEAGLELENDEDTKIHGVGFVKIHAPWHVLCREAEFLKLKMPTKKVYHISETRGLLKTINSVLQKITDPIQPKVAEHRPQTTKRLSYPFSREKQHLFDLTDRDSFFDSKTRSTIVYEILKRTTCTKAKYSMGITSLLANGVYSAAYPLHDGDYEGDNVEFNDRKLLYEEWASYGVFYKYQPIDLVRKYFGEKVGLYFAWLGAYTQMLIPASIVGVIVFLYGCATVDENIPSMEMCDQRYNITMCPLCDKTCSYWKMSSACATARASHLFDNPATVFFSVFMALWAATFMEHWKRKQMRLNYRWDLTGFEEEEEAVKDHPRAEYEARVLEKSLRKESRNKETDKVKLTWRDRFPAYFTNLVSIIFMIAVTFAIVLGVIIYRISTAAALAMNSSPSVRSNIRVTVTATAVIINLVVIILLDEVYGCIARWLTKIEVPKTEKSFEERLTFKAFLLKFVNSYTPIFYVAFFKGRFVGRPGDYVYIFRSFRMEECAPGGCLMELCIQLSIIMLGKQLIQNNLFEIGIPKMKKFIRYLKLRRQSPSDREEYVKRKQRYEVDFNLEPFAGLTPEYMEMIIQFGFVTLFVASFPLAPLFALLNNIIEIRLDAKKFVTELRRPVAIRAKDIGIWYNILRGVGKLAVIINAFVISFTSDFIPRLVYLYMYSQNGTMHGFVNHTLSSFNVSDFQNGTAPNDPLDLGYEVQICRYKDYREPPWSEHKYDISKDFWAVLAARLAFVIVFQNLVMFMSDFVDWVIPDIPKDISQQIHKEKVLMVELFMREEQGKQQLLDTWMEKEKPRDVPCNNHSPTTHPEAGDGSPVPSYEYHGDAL
RTF Ca sens act: cardiac RTF calcium sensitivity activators, primary screen, biochemical, IANBD-TnC fluorescence, EC20 calcium; Troponin I, cardiac muscle (Homo sapiens) + Troponin T, cardiac muscle (Homo sapiens) + …; IANBD-labeled TnC RTF fluorescence at EC20 calcium; 0% EC20 calcium, 100% full calcium; activation, % at 7.2 µM; 340,000 compounds, 0.24% hits; AID 493008, 2010;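 active means activation above the mean over all tested compounds plus 3 SD, cut at about 30% in these data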;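 further: rise in fluorescence read as greater calcium sensitivity of cardiac thin filaments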
ANO1 block: TMEM16A chloride channel inhibitors, primary screen, cell-based, HTS | HEK293 TMEM16A/YFP iodide influx fluorescence, ionomycin | 310,000 compounds, 1.2% hits | AID 588511, 2011 | normalized B-score (activity score, 25-100; higher = stronger inhibition) at 10 µM | Anoctamin-1 (Mus musculus), Q8BHY3;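 active means ratio plate-corrected score three or more library SD toward inhibition, starting fluorescence score within five deviations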;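 further: score derived from kinetic fluorescence span divided by baseline fluorescence per well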
CRFR2-BP ag: agonists of CRF-BP/CRF-R2 complex, primary screen, cell-based, HEK293, calcium dye fluorescence, uHTS. CRF-binding protein / CRF receptor 2 complex (human). 350,000 compounds, 0.46% hits. calcium dye fluorescence (FLIPR); percent of saturating CRF peptide response. activation, % at 13.2 µM;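 active means activation of at least 50%, plus an integration ratio under a set limit after plate pattern correction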;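 further: plate controls were neutral control wells without compound for no effect and CRF at EC100 for full effect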
RTF Ca sens inh: cardiac RTF calcium sensitivity inhibitors, primary screen, biochemical, IANBD-TnC fluorescence, EC70 calcium; AID 493244, 2011; 340,000 compounds, 0.12% hits; inhibition, % at 7.15 µM; Troponin I, cardiac muscle (Homo sapiens) + Troponin T, cardiac muscle (Homo sapiens) + …; IANBD-labeled cardiac RTF, Ca2+ fluorescence;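 active means inhibition above the mean inhibition of all tested compounds plus 3 SD, cut at about 17% in these data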;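 further: assay run at fixed EC70 calcium of 1.6 mM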
TMEM16A reconf: TMEM16A chloride channel inhibitors, confirmation, cell-based, re-confirmation. shares compounds with ANO1 block. HEK293 TMEM16A/YFP-H148Q, iodide quench fluorescence; ionomycin added to raise cell calcium. inhibition, % at 10 µM. 2,300 compounds, 39% hits. AID 652189, 2013;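 active means mean duplicate percent inhibition, scaled so buffer wells are 0 and the reference blocker 100, over three buffer SD above buffer mean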
HEK293 Ca mobil: calcium mobilization in TMEM16A/YFP HEK293 cells, confirmation, counter-screen for TMEM16A inhibitor project. Fluo4 calcium mobilization. AID 652231, 2013. calcium response (% of ionomycin), % at 10 µM. shares compounds with ANO1 block. 2,300 compounds, 2% hits;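 active means duplicate-averaged calcium signal over 20% of the ionomycin maximum, relative to buffer baseline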;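 further: each well's signal is peak minus trough fluorescence divided by its pre-addition baseline; 0% = buffer wells and 100% = ionomycin wells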
Parental YFP cnt: iodide YFP quench changes in parental YFP-HEK293, counter-screen for TMEM16A inhibitor project, cell-based | shares compounds with ANO1 block | ionomycin | YFP ratio F(max-min)/F0 at 10 µM | 2,300 tested, under 10 active | AID 652233, 2013;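 active means yellow fluorescent protein signal ratio exceeding the buffer control mean by over 5 SD of those controls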;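 further: ratio is mean of duplicate wells from kinetic YFP trace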
ClC-1 rat inh: ClC-1 chloride channel inhibition, selectivity assay for TMEM16A inhibitor project, cell-based, voltage-dependent ClC-1; ratio percent, % at 10 µM; 2,300 tested, under 10 active; CHO ClC-1-YFP, iodide influx fluorescence quench; iodide control reads 0, buffer control 100; shares compounds with ANO1 block;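 active means duplicate-mean ratio percent above the mean of iodide-only control wells, which defines zero, plus 5 of their SD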;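 further: higher percent means stronger block of ClC-1 iodide influx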
Numbers without * were called inactive; i = inactive; x = not tested or not shown. Only some compounds are listed: those with a hit (about 2.4% of all), similar ones and a draw of the others.

SMILES	CRFR2-BP antag	ANO1 activ	RTF Ca sens act	ANO1 block	CRFR2-BP ag	RTF Ca sens inh	TMEM16A reconf	HEK293 Ca mobil	Parental YFP cnt	ClC-1 rat inh
CC1=CC(C)(C)N(S(=O)(=O)c2ccc(F)cc2)c2ccccc21	22.7	i	-0.8	25*	-0.8	4.6	i	i	-1.02	-17.5
Cc1csc2c(N3CCN(C(=O)c4ccc(C(C)(C)C)cc4)CC3)ncnc12	4.3	i	2.2	100*	-4.4	1.9	36.5%*	i	-1.11	-28.0
Cc1ccc(CNn2cnnc2SCc2ccc(F)cc2)cc1	-12.4	i	2.0	100*	-2.5	-4.9	i	i	-1.33	4.5
CCN(C(=O)COC(=O)c1ccccc1Nc1cccc(C)c1C)C1CCS(=O)(=O)C1 (configuration not stated)	-10.9	i	3.6	100*	-0.8	-3.4	i	i	-0.923	-8.5
Cc1cc(C)c(OCC(=O)Nc2ccccc2N2CCOCC2)c(C)c1	-71.7	i	1.1	100*	53.2*	-4.2	37.0%*	i	-0.948	-13.0
O=C(Nc1nnc(C2CC2)s1)c1ccc(Cl)c(S(=O)(=O)N2CCc3ccccc3C2)c1	-3.8	i	-1.0	100*	1.1	-0.4	26.5%*	i	-1.13	-3.0
O=C(OCc1cccc(C(F)(F)F)c1)c1cc(S(=O)(=O)N2CCOCC2)ccc1F	11.9	i	13.7	i	2.6	4.5	x	x	x	x
O=C(Nc1ccc(Cl)c(S(=O)(=O)N2CCCCC2)c1)c1ccncc1	-3.6	i	-4.2	x	5.6	-5.0	x	x	x	x
Cc1ccc(S(=O)(=O)N(C)C)cc1NC(=O)CN1C(=O)NC2(CCCCCCC2)C1=O	-6.1	i	-5.3	i	2.2	3.6	x	x	x	x
C=CCOc1ccc(C2C(C(=O)c3ccco3)=C(O)C(=O)N2CCCN(CC)CC)cc1 (configuration not stated)	-5.8	i	-2.9	25*	2.6	-25.6	i	i	-0.973	-20.0
CC(=O)N1CCSc2ccc(S(=O)(=O)NCCc3ccc(Cl)cc3)cc21	-3.9	i	-3.3	100*	1.9	-1.9	34.0%*	i	-0.86	-11.0
COc1cc(NC(=O)CCCNC(=O)c2ccc(Cl)cc2)cc(OC)c1OC	-0.5	i	0.6	i	1.4	1.2	x	x	x	x
CCOC(=O)C1=C(N)Oc2cc(O)ccc2C1c1cccnc1 (configuration not stated)	-0.4	i	4.1	100*	-3.2	3.2	29.5%*	i	-1.25	-10.0
COc1cccc(CN(C)C(=O)COc2ccc(C(=O)c3ccc(Cl)cc3)cc2)c1OC	9.3	i	-2.1	100*	6.8	-5.0	26.0%*	i	-0.995	-17.0
Cc1ccc(OCc2nnc(SCC(=O)N3C(C)CCCC3C)o2)cc1 (configuration not stated)	-1.7	i	-4.7	i	-0.1	-18.9	x	x	x	x
CC(C)(CCc1ccccn1)C(=O)CCCc1ccccn1	0.5	i	5.2	x	-0.5	-5.4	x	x	x	x
COc1ccc(C(=O)c2sc(Nc3ccccc3)nc2C)cc1	-45.5	i	-3.6	i	8.3	-7.1	i	i	-0.965	-14.0
O=C(NCCCCc1ccccc1)c1cccc([N+](=O)[O-])c1	40.4	i	0.8	i	-0.7	3.1	x	x	x	x
CCOC(=O)c1ccc2c(c1)nc(C1CCN(S(=O)(=O)c3cccs3)CC1)n2CC	-8.3	i	0.0	25*	0.5	-8.3	i	i	-1.04	-5.5
O=C(/C=C/c1ccc(O)c(O)c1)OC(Cc1ccc(O)c(O)c1)C(=O)O (configuration not stated)	-11.7	i	7.2	i	-0.4	0.3	x	x	x	x
COC(=O)C(Cc1ccc(OC(=O)c2ccccc2Cl)cc1)N1Cc2ccccc2C1=O (configuration not stated)	4.8	i	-2.9	100*	7.3	-5.4	i	i	-1	-5.0
CC(=O)Nc1ccc(S(=O)(=O)Nc2nc3ccccc3nc2Nc2ccc(N)cc2)cc1	-1.6	i	16.9	i	14.2	-76.0	x	x	x	x
COc1ccc(O)c(/C=N/NS(=O)(=O)c2ccc(C)cc2)c1	3.3	i	-6.2	i	0.0	-8.2	x	x	x	x
N#C/C(=C\c1ccc(O)c(O)c1)S(=O)(=O)c1ccccc1	1.0	i	1.8	i	8.4	9.7	41.0%*	i	-0.808	4.5
CC(C)CC1NC(=O)c2cccnc2-n2c1nc1ccccc1c2=O (configuration not stated)	4.2	x	x	x	-1.3	x	x	x	x	x
SMILES	CRFR2-BP antag	ANO1 activ	RTF Ca sens act	ANO1 block	CRFR2-BP ag	RTF Ca sens inh	TMEM16A reconf	HEK293 Ca mobil	Parental YFP cnt	ClC-1 rat inh
CCSc1nc(-c2ccc(OC)cc2)cc(-c2ccccc2)c1C#N	-12.1	i	7.0	i	0.2	-4.6	x	x	x	x
O=[N+]([O-])c1ccc(SCc2c(F)cccc2Cl)nc1	0.4	i	0.6	25*	-1.2	-0.5	16.0%*	i	-1	-7.0
O=C(c1ccccc1Br)N1CCCC(c2nc(-c3cccs3)no2)C1 (configuration not stated)	-23.8	i	0.8	25*	0.1	-0.7	19.0%*	i	-1.04	-15.0
Cc1ccc(C(=O)c2cnc3ccccc3c2-c2ccccc2)cc1	4.7	i	-1.7	100*	-0.6	1.3	i	i	-1.19	-8.0
CC(C)c1ccc(CN2CC(C(=O)O)CC2=O)cc1 (configuration not stated)	8.8	i	-2.1	i	-0.5	-14.7	x	x	x	x
CCc1ccc(CNc2ccc(N3CCN(C(C)=O)CC3)cc2)cc1	-18.9	i	-5.1	25*	1.8	1.5	i	i	-1.15	-13.5
CCC(=O)N1CCc2cc(S(=O)(=O)N3CCN(c4ccccc4Cl)CC3)ccc21	-10.7	i	-4.6	i	1.9	-10.8	x	x	x	x
Cc1ccccc1N1C(=O)c2cc(S(N)(=O)=O)c(Cl)cc2NC1C (configuration not stated)	-17.4	i	-4.8	i	-1.2	-0.1	x	x	x	x
Cc1nn(-c2ccccc2)c(N2CCCC2)c1/C=N/Nc1ccc(S(=O)(=O)Nc2ccccc2)cc1[N+](=O)[O-]	15.0	i	-8.3	i	-1.3	-5.3	x	x	x	x
CC(=Nc1cccc(C)c1)c1sc2ccccc2c1O	-50.8	i	-9.5	i	8.4	-4.0	i	i	-0.93	-9.5
Clc1ccc(OCCN2CCN(c3ncnc4sccc34)CC2)cc1	-16.5	i	4.1	100*	-0.2	-1.5	16.0%*	i	-1.17	-31.5
